# This is part of a sample that, as a whole, favours compounds with a hit. Of some 79,000 tested, about 15% had one in any assay. Activity calls are given as the source filed them. Cut-off read from the data, not from the text of the source: active = growth inhibition above about 70%; inactive = the rest.
# Experiment: NCI Yeast Anticancer Drug Screen. Data for the mec2-1 strain (AID 157)
# Settings: S. cerevisiae mec2-1 strain, at 50.0 µM, stronger effect = higher value
# Method: Growth inhibition of yeast strains with defined genetic alterations is measured as a screen for potential anti-cancer activity. Selected strains with alterations in DNA damage repair or cell cycle control were exposed to compounds and growth inhibition was measured relative to vehicle treated controls. The strain used in this assay is mec2-1
row,SMILES,growth inhibition
1,O=c1c2ccccc2nc(-c2ccccc2)n1/N=C/c1ccccc1[N+](=O)[O-],1% (inactive)
2,CC(O)Cn1cnc2c1c(=O)n(C)c(=O)n2C (stereo not given),-42.8% (inactive)
3,COc1cc2c(cc1O)C(Cc1ccc(OC)c(OC)c1)N(C)CC2 (stereo not given),0.85% (inactive)
4,N#C/C=C1\C=CC(O)C(O)C1OC1OC(CO)C(O)C(O)C1O (stereo not given),7.3% (inactive)
5,CCCCCCCCCCCCCCCC(C)(C)O,-27.6% (inactive)
6,Cc1ccc(CNc2ccc(F)cc2)cc1,28.9% (inactive)
7,CC(CN1CCCC1)C(O)(Cc1ccccc1)c1ccccc1 (stereo not given),-2.7% (inactive)
8,NC(=S)N/N=C/c1cc([N+](=O)[O-])ccc1Cl,-9.75% (inactive)
9,N#C/C(=C/c1c(O)ccc2ccccc12)C(N)=O,18.4% (inactive)
10,COc1ccc2cc(CN3CCC(C4CCNCC4)CC3)ccc2c1,-4.8% (inactive)
11,CCOC(=O)c1c(N)sc2c1CCN(Cc1ccccc1)C2,17.8% (inactive)
12,CC1=C(/C=C/C(C)=C/C=C/C(C)=C/C(=O)Nc2ccc(O)cc2)C(C)(C)CCC1,1.05% (inactive)
13,CC(=O)[C-](C(C)=O)c1ccccc1.CC(=O)[C-](C(C)=O)c1ccccc1.CC(=O)[C-](C(C)=O)c1ccccc1.[Cl-].[Zr+4],28.8% (inactive)
14,OCc1ccccc1OC1OC(CO)C(O)C(O)C1O (stereo not given),2.6% (inactive)
15,CCC/C(Cl)=N/OC(=O)Nc1cccc(F)c1,-6.9% (inactive)
16,O=C(O)c1cc(C(=O)O)cc([N+](=O)[O-])c1,-5.9% (inactive)
17,COc1c(O)ccc(C2=Cc3ccc(O)cc3OC2)c1OC,91.5% (active)
18,Cc1ccc(OCC2OC(n3cnc4nc(Cl)nc(Cl)c43)CC2Oc2ccc(C)cc2)cc1 (stereo not given),12.4% (inactive)
19,C/C=C(/C)N(C(C)=O)N(C(C)=O)c1ccc([N+](=O)[O-])cc1[N+](=O)[O-],-18.2% (inactive)
20,COC(=O)C1=CO[C@@H](OC2OC(CO)C(O)C(O)C2O)[C@H]2[C@@H](C)[C@@H](O)[C@@H](O)[C@@H]12 (stereo not given in full),-10.1% (inactive)

row,SMILES,growth inhibition
1,CC(=N\N=C\c1ccccn1)/C(C)=N/N=C/c1ccccn1,10.3% (inactive)
2,CC1=NOC(=O)C1C(C)(C)C1C(=O)ON=C1C (stereo not given),-0.7% (inactive)
3,Cc1ccc(NC2=N/C(=C/c3ccccc3)C(Cl)=N2)cc1,-30.6% (inactive)
4,NC(=O)CC1OC(=O)Cc2cc3c(c(O)c21)C(=O)c1c(O)cccc1C3=O (stereo not given),3.55% (inactive)
5,CCOC(=O)C(C#N)C(C(C)=O)C(=O)OCC (stereo not given),-1.45% (inactive)
6,CCOC(=O)C1CCC(C(=O)OCC)N1c1ccc(C=O)cc1 (stereo not given),-18.1% (inactive)
7,Cc1ccc(S(=O)(=O)Nc2ccccc2C2Nc3ccccc3C(=O)O2)cc1 (stereo not given),-7.4% (inactive)
8,C=CN1C(=O)N(C=C)C(C)(CC(C)C)C1=O (stereo not given),-5.55% (inactive)
9,CC1OC(Oc2c(-c3cc(O)c(O)c(O)c3)oc3cc(O)cc(O)c3c2=O)C(O)C(O)C1O (stereo not given),-16.8% (inactive)
10,COc1cc(/C=N/NC(=O)c2ccncc2)cc(OC)c1OC,-48.5% (inactive)
11,CCOC(=O)C(CNc1ccccc1)C(=O)OCC,-3.05% (inactive)
12,O=C(/C=C/C=C/c1ccccc1)c1ccc(Cl)cc1,-27.4% (inactive)
13,O=C(O)c1ccc(NCn2c(=S)[nH]c3ccccc32)cc1O,-42.5% (inactive)
14,CCOC(=O)NC(C)(C)CN(C(=O)OCC)c1ccccc1,-39.6% (inactive)
15,Cc1ccc(NCN2C(=O)c3ccccc3C2=O)cc1Cl,-5.55% (inactive)
16,O=C(O)CCCC(=O)Nn1c(Cc2ccc(Cl)cc2)n[nH]c1=O,-13.1% (inactive)
17,Nc1ccc(I)cc1Cl,4.5% (inactive)
18,Cc1n[nH]c(=O)n(/N=C\c2c[nH]c3ccccc23)c1=O,-4.55% (inactive)
19,Cc1ccc(S(=O)(=O)N2CCC(O)(c3ccccc3)CC2)cc1,-36.3% (inactive)
20,Cc1cccc(NNC(=S)Nc2ccccc2)c1,-14.8% (inactive)

# Source: PubChem BioAssay (NCI)
